JMJD2A Tudor: inhibitors of human JMJD2A Tudor domain | O75164 | AlphaScreen JMJD2A-Tudor / H3K4me3 peptide binding | Potency, µM (highest dose often 114 µM), for the others: at the highest dose activity change, negative = inhibition, most hits filed as inhibitors | 390,000 compounds, 4.4% hits | AID 504339; also: % is scaled to controls: 0 for no effect and ±100 for the full control effect; nearly all actives have a fitted effect of over 50% in size
BAZ2B inh: BAZ2B (human) inhibition; Q9UIF8; 360,000 compounds, 4.4% hits; Potency, µM (highest dose often 114 µM), for inactives: at the highest dose activity change, negative = inhibition, hits mostly inhibitors; AlphaScreen BAZ2B-H3K14Ac peptide displacement; also: % is scaled to controls: 0 for no effect and ±100 for the full control effect; nearly all actives have a fitted effect of over 60% in size
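AlphaScreen displacement: compounds (up to 110uM) incubated 30 min at room temperature with a preformed 50 nM BAZ2B/50 nM biotinylated H3K14Ac peptide complex in PBS pH 7.4 with Tween-20. Donor and acceptor beads at 10 ug/mL final added, 20 min light-protected before reading.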
G9a block: inhibitors of human histone lysine methyltransferase G9a; AID 504332; 350,000 compounds, 8.8% hits; Q96KQ7; Potency, µM (highest dose often 102 µM), inactives show top-dose activity, negative = inhibition, hits mostly inhibitors; G9a H3K9 monomethylation, AlphaScreen, 2 h; also: % is scaled to controls: 0 for no effect and ±100 for the full control effect; nearly all actives have a fitted effect of over 75% in size
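Methyltransferase reactions run at room temperature for 2 h (20 nM enzyme, 500 nM biotin-H3K9 peptide, 20 uM SAM) after a 15 min compound preincubation; product detected by AlphaScreen beads and anti-H3K9me1 antibody.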
HP1b chromo inh: inhibitors of HP1-beta chromodomain binding to methylated histone tails; P83916; AlphaScreen HP1-beta / biotin-H3K9me3 peptide binding; Potency, µM (top dose mostly 114 µM), without a hit: at the top dose activity change, negative = inhibition, actives largely listed as inhibitors; 390,000 compounds, 0.56% hits; AID 540317; also: nearly all actives have a fitted effect of over 70% in size
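HP1-beta protein (50 nM final) preincubated 30 min at room temperature with biotinylated H3(1-18)K9me3 peptide (50 nM) in PBS pH 7.4, 0.01% Tween-20, then compound added for 30 min. AlphaScreen streptavidin donor/nickel chelate acceptor beads (10 ug/mL final), 30 min dark, luminescence read.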
VDR inh: inhibitors of human vitamin D receptor; P11473; VDR-SRC2-3 peptide fluorescence polarization, 2 h; Potency, µM, without a hit: max response, negative = inhibition, hits mostly inhibitors; 400,000 compounds, 0.93% hits; also: % is scaled to controls: 0 for no effect and ±100 for the full control effect
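The screen uses fluorescence polarization to detect compounds that interfere with recruitment of the SRC2-3 coactivator peptide to VDR; plates are read after 2 h at room temperature.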
PLK1 PBD block: PLK1 (human) polo-box domain binding inhibition | P53350 | Plk1 PBD binding of FITC phosphopeptide, fluorescence polarization | Potency, µM, inactives show max response, negative = inhibition, actives largely listed as inhibitors | 360,000 compounds, 2.8% hits | AID 720504; also: series mostly up to about 57 µM; % is scaled to controls: 0 for no effect and ±100 for the full control effect; nearly all actives have a fitted effect of over 65% in size
Target sequence (P53350 whole entry, looked up, the tested form may be a part): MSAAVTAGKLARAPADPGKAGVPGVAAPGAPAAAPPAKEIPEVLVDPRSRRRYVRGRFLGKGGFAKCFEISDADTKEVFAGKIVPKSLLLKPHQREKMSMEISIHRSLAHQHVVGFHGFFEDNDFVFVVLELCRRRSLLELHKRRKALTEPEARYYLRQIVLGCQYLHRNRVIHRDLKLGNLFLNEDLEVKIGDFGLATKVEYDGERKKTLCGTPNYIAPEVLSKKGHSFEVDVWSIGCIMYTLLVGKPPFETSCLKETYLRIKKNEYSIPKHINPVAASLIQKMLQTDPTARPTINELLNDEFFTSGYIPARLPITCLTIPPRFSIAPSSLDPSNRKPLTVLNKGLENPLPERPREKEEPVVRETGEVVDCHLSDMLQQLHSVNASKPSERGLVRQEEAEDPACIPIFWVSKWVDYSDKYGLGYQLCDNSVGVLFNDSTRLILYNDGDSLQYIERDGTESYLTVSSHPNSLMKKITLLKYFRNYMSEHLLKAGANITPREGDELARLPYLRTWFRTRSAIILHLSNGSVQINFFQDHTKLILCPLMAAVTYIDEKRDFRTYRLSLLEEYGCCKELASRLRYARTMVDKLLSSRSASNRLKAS
An asterisk follows results filed as active; ? = inconclusive; nt = no result shown; [ ] = another dose, or the depositor's remark. In the library only some 11% were active in any assay of this set; here they are far more common. Calls follow the shape of the dose curve; as a rule, active = well fitted curve in the direction sought with a large enough effect; inconclusive = small, poorly fitted or top-dose-only effect, or another doubt; inactive = no such curve, though single readings can be large; an effect the other way counts as inactive or inconclusive. Potency is read from the fitted curve at half-maximal effect.

SMILES | JMJD2A Tudor | BAZ2B inh | G9a block | HP1b chromo inh | VDR inh | PLK1 PBD block
Cc1nnc(N2CCc3ccccc3C2)[nH]c1=O | 19%[11.4 µM] | -2% | 9% | -5% | -17% | 30µM*
COc1ccc(OC)c(NC(=O)CCN2CCN(c3ccccc3F)CC2)c1 | -24% | ? | ? | -4% | -24% | -3%
Cc1cc(C)c2nc(NNC(=O)c3ccc(S(=O)(=O)N4CCCCC4)cc3)sc2c1 | ? | ? | 25µM* | 9% | 7% | -17%
CCOC(=O)N1CCN(C(=S)NC(=O)c2ccc(Br)cc2)CC1 | -21% | -18% | 50µM* | 13% | -2% | -5%
Cc1ccc(Nc2cc(C)nc3ncnn23)cc1 | -13% | -18% | 71µM* | 28% | -20% | -12%
CCC1C(=O)N=C(SCC(=O)Nc2ccc(Br)cn2)NC1=O (stereo not drawn) | ? | -19% | ? | 21% | ? | 27µM*
O=c1c(N=Nc2ccccc2)c[nH]n1-c1ccccc1 | nt | nt | nt | nt | nt | 3%
COc1ccc(CCn2c(-c3cc([N+](=O)[O-])cc([N+](=O)[O-])c3)nc3nc4ccccc4nc32)cc1OC | -19% | -6% | 8%[59 µM] | 2% | 3% | -4%
CCCC(=O)Nc1ccc(C2C(=O)c3ccccc3C2=O)cc1 | -24% | ? | 79µM* | -16% | -16% | 5%
Cn1nccc1C(=O)N1CCN(C23CC4CC(CC(C4)C2)C3)CC1 | -14% | 0% | nt | 44% | 2% | -10%
CCCOc1cccc(NC(=O)c2c(-c3ccccc3Cl)noc2C)c1 | 14% | 14% | 15%[59 µM] | 66% | -3% | nt
O=C(CN1C(=O)c2ccccc2C1=O)NC1CCC(O)CC1 (stereo not drawn) | -7% | 4% | 6%[59 µM] | 16% | -22% | -5%
Nc1ccc(SC(F)(F)F)cc1 | 1% | 5% | 50µM* | 29% | 8% | -14%
Cc1ccc(S(=O)(=O)N2CCSCCSCCSCCSCC2)cc1 | -2% | nt | nt | 37% | 8% | -7%
CCN(CC)CCCNc1nc2ccccc2c2[nH]c3ccc(OC)cc3c12 | -19% | nt | nt | 21% | 8% | 3%
COc1ccc(OC)c(NC(=O)CSc2nnc(Cc3cccn3C)n2-c2ccc(F)cc2)c1 | -35% | 50µM* | ? | 1% | -11% | -2%
FC(F)(F)c1ccccc1CN1CCCC(N2CCN(c3ccccc3)CC2)C1 (stereo not drawn) | -33% | ? | nt | 12% | -4% | 4%
S=c1[nH]nc(CSc2nc3ccccc3s2)n1C1CCCCC1 | ? | ? | 10µM* | -20% | -19% | -22%
O=C(CC12CC3CC(CC(C3)C1)C2)Nc1cccc2ncccc12 | -17% | -1% | -5%[12.7 µM] | 55% | -6% | -3%
CC1(C)CC(=O)c2c(O)cc(O)cc2O1 | -11% | -4% | 5%[12.7 µM] | 22% | 12% | 2%
c1ccc(CCc2cn(C[C@H]3CC[C@@H]([C@@H]4CC[C@H](Cn5cc(CCc6ccccc6)nn5)O4)O3)nn2)cc1 | ? | 4% | nt | 18% | ? | 27µM*
CCC(=O)N1N=C(c2ccc(NS(C)(=O)=O)cc2)CC1c1ccc(N(C)C)cc1 (stereo not drawn) | ? | nt | 45µM* | -15% | 10% | -8%
COc1ccc(C2C(C(=O)O)c3ccccc3C(=O)N2C)cc1Br (stereo not drawn) | -9% | -29% | 4µM* | 64% | -8% | -3%
COc1cc(OC)c(OC)cc1/C=N/n1c(C)nc2ccccc2c1=O | -18% | 5% | 14% | 14% | 4% | -14%
COc1cccc(-c2cnc3c(NC(C)=O)cc(-c4ccc(C(=O)N5CCOCC5)cc4)cn23)c1 | nt | nt | nt | nt | nt | -23%
CCCCCCOc1ccc(/C=C/C(=O)Nc2sc3c(c2C(=O)OC)CCC3)cc1OC | -4% | 0% | -57%[59 µM] | 23% | -17% | nt

From PubChem
